BAZ2B block – qHTS Assay for Inhibitors of BAZ2B | Bromodomain adjacent to zinc finger domain protein 2B (Homo sapiens), Q9UIF8 | AlphaScreen BAZ2B-H3K14Ac peptide displacement | Potency, µM (highest dose often 114 µM), for inactives: top-dose activity change, negative = inhibition, actives largely listed as inhibitors | hit rate 4.4% among 360,000; note: % is set by controls: 0 for no effect and ±100 for the full control effect; nearly all actives have a fitted effect of over 60% in size
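Protein-peptide AlphaScreen: BAZ2B 50 nM, b-H3K14Ac 50 nM, 1x PBS pH 7.4 + 0.01% Tween-20. Preincubation 30 min RT; cpd 30 min RT (top 110 uM); beads 20 min RT, light-protected.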
JMJD2A Tudor inh – qHTS Assay for Inhibitors of JMJD2A-Tudor Domain; Lysine-specific demethylase 4A (Homo sapiens), O75164; AlphaScreen JMJD2A-Tudor / H3K4me3 peptide binding; Potency, µM (doses to about 114 µM), for inactives: at the highest dose activity change, negative = inhibition, hits mostly inhibitors; hit rate 4.4% among 390,000; AID 504339, 2011; note: % is set by controls: 0 for no effect and ±100 for the full control effect; nearly all actives have a fitted effect of over 50% in size
HP1b binding inh – HTS for Inhibitors of HP1-beta Chromodomain Interactions with Methylated Histone Tails. Chromobox protein homolog 1 (Homo sapiens), P83916. AlphaScreen HP1-beta / biotin-H3K9me3 peptide binding. Potency, µM (doses to about 114 µM), for inactives: top-dose activity change, negative = inhibition, actives largely listed as inhibitors. hit rate 0.56% among 390,000; note: nearly all actives have a fitted effect of over 70% in size
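Compound inhibition of the preformed complex between 50 nM HP1-beta and 50 nM biotinylated H3K9me3 peptide was read by AlphaScreen. Buffer was PBS pH 7.4 with 0.01% Tween-20. Incubations ran 30 min at room temperature, with 10 ug/mL donor/acceptor beads.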
Sfp inh – qHTS Assay for Inhibitors of Bacillus subtilis Sfp phosphopantetheinyl transferase (PPTase); 4'-phosphopantetheinyl transferase ffp (Bacillus subtilis), Q9F4F7; Biochemical Sfp PPTase activity, qHTS; Potency, µM, without a hit: largest response in the series, negative = inhibition, actives largely listed as inhibitors; hit rate 3.5% among 310,000; AID 1490, 2009;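 note: the enzyme is Sfp with the accession as filed and its product quenches rhodamine fluorescence; 0% = enzyme reaction without inhibitor and -100% = no enzyme wells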
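Sfp 15 nM + cpd, 15 min RT; start w/ rhodamine-CoA 5 uM, BHQ-2-YbbR 12.5 uM (final); 50 mM Hepes pH 7.6, 10 mM MgCl2, 0.01% NP-40, 0.01% BSA; read 525/598 nm at 0 and 30 min.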
G9a block – qHTS Assay for Inhibitors of Histone Lysine Methyltransferase G9a; G9a H3K9 monomethylation, AlphaScreen, 2 h; Histone-lysine N-methyltransferase EHMT2 (Homo sapiens), Q96KQ7; Potency, µM (doses to about 102 µM), without a hit: top-dose activity, negative = inhibition, actives largely listed as inhibitors; AID 504332, 2011; hit rate 8.8% among 350,000; note: % is set by controls: 0 for no effect and ±100 for the full control effect; nearly all actives have a fitted effect of over 75% in size
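Step 1: enzyme (final 20 nM) with compound, 15 min RT. Step 2: substrate peptide 500 nM and SAM 20 uM, 2 h RT. Step 3: anti-H3K9me1 antibody and AlphaScreen beads, 10 min, then plate read.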
* marks the source's active call; other numbers are inactive results; ? = inconclusive; . = not tested or not shown; [ ] = another dose, or the depositor's remark. An excerpt weighted towards active compounds, which were near 12% of everything screened. Calls come from the whole dose curve; as a rule, active = well fitted curve in the direction sought with a large enough effect; inconclusive = small, poorly fitted or top-dose-only effect, or another doubt; inactive = no such curve, though single readings can be large; an effect the other way counts as inactive or inconclusive. Potency is the fitted concentration of half-maximal effect.

SMILES | BAZ2B block | JMJD2A Tudor inh | HP1b binding inh | Sfp inh | G9a block
CC1(CCc2ccc3c(c2)OCO3)NCCc2c1[nH]c1ccccc21 (centres undefined) | -38.2% | ? | 14.1% | 2.2% | 50.1µM*
CC(=O)NC1=NC(=O)/C(=C/c2cn(C(C)=O)nc2-c2ccccc2)S1 | -28.4% | 22.4µM* | ? | 28.2µM* | 8.91µM*
CC(=O)c1cccc(NS(=O)(=O)c2ccc(N/C=C/C(=O)c3ccc(F)cc3)cc2)c1 | ? | -19.9% | 16.0% | 22.5% | 8.91µM*
C[C@H](NC[C@H](O)CP(=O)(O)CC1CCCCC1)c1ccc(Cl)c(Cl)c1 | . | . | . | -1.9% | 13.9%[59 µM]
O=C(CC1SC(N2CCOCC2)=NC1=O)Nc1ccc(F)cc1 (centres undefined) | . | -11.1% | 8.4% | . | .
Cc1ccc(C2/C(=C(/O)c3ccc(Br)cc3)C(=O)C(=O)N2Cc2ccco2)o1 (centres undefined) | 0.7% | ? | 8.8% | 3.55µM* | 15.5%[59 µM]
CC1=C(C#N)C(Nc2ccc(C)cn2)(C(F)(F)F)C(=O)N1 (centres undefined) | -1.1% | 20.0% | 33.1% | 10.4% | -1.3%[59 µM]
O=C(CC1S/C(=N/N=C/C=C/c2ccccc2)NC1=O)Nc1ccc(C(=O)O)cc1 (centres undefined) | 79.4µM* | -17.4% | 23.7% | -4.9% | ?
Cc1onc(-c2c(F)cccc2Cl)c1C(=O)Nc1sc2c(c1C(N)=O)CCC2 | 1.7% | -8.8% | 2.6% | -6.8% | 50.1µM*
COc1ccc(NC(=O)C2CCN(C(=O)c3cccs3)CC2)c(OC)c1 | -32.1% | 28.2µM* | ? | 15.3% | 7.4%[12.7 µM]
CCOc1ccc(Nc2nc3cc(S(=O)(=O)N(CC)CC)ccc3o2)cc1 | -27.2% | -16.8% | -52.5% | 8.91µM* | 2.24µM*
CC(=O)OC1CC2C(C)(C)C=CC(=O)[C@@]2(C)C2CC[C@@]3(C)C(c4ccoc4)OC(=O)C4OC43[C@]12C (some centres undefined) | . | . | . | 0.7% | -18.2%[2.33 µM]
Cc1ccc(S(=O)(=O)N2CCC(C(=O)C3C(=O)CCCC3=O)CC2)cc1 | -37.6% | -12.1% | 34.5% | 18.5% | -40.8%
CC1Oc2ccccc2N(Cc2cccc(F)c2)C1=O (centres undefined) | -0.6% | 32.7% | 49.9% | 3.6% | 12.6%
O=C(Nc1nc(-c2ccccn2)cs1)C12CC3CC(CC(O)(C3)C1)C2 | 14.1µM* | -5.3%[11.4 µM] | ? | 39.8µM* | 28.2µM*
C=CCn1c(SCC(=O)Nc2cccc(S(=O)(=O)N(C)c3ccccc3)c2)nnc1C1CC1 | -1.7% | -13.7% | 6.6% | . | 4.9%[0.501 µM]
COc1cccc(C(=O)Nc2cc(-c3cn4cccnc4n3)ccc2C)c1 | -19.5% | 1.5% | 25.7% | 16.5% | 31.6µM*
COc1ccccc1/C=c1\sc2nc(-c3ccccc3OC)nn2c1=O | -25.8% | -13.2% | 17.2% | -35.7% | .
Cc1ccc(S(=O)(=O)c2nc(-c3ccccc3F)oc2N2CC(C)OC(C)C2)cc1 (centres undefined) | ? | -30.6% | 11.4% | ? | 39.8µM*
COc1ccc(CCN2C(=O)CC(Nc3ccc(N4CCOCC4)cc3)C2=O)cc1OC (centres undefined) | 44.7µM* | ? | -9.6% | -2.7% | 14.1µM*
CCOc1ccccc1N(CC(=O)Nc1ccc(S(=O)(=O)N2CCOCC2)cc1)S(C)(=O)=O | -20.4% | -3.9% | 2.3% | 7.1% | 2.6%
Cc1cc(=O)[nH]c(-n2[nH]c(C)cc2=O)n1 | 11.2µM* | 44.7µM* | 48.3% | 22.4µM* | -40.2%[0.0925 µM]
Cc1cc(C)c2c(c1)-c1cc(C)nn1C(c1ccc3c(c1)OCO3)N2 (centres undefined) | -28.1% | -12.6% | 87.9% | -1.5% | -4.3%
CCOc1ccc2nc(NS(C)(=O)=O)sc2c1 | -17.3% | -19.0% | 45.6% | -26.3% | 7.08µM*
CCCCOc1ccc(Nc2nc(C)cc(C)c2C#N)cc1 | 29.9% | -3.4% | 40.6% | -7.2% | 13.8%[59 µM]
